The supplement of paper PMC13380429

Test system: Vero E6 infected with SARS-CoV-2
Test: inhibition of SARS-CoV-2 cytopathic effect; higher = more antiviral protection, active = above 15
Settings: 48 h

Measured: inhibition of SARS-CoV-2 cytopathic effect

Cc1ccc(Oc2ccccc2-c2csc(N=C3NCCCN3)n2)c(C)c1 [abafungin]
inactive: 1 nM 2.5% | 8.33 nM 1.5% | 100 nM 1.28% | 833.33 nM -1.03% | 10000 nM -6.36%

CCCOC(=O)c1ccccc1 [propyl-benzoate]
inactive: 1 nM 2.41% | 8.33 nM 0.41% | 100 nM -0.99% | 833.33 nM 0.39% | 10000 nM 2.1%

COC(=O)N[C@H](C(=O)N1CC2(CC2)C[C@H]1c1nc(-c2ccc3c(c2)C(F)(F)c2cc(-c4ccc5[nH]c([C@@H]6[C@H]7CC[C@H](C7)N6C(=O)[C@@H](NC(=O)OC)C(C)C)nc5c4)ccc2-3)c[nH]1)C(C)C [ledipasvir]
inactive: 1 nM -1% | 8.33 nM 1.14% | 100 nM -1.6% | 833.33 nM -5.39% | 10000 nM -5.41%

CN(C)C(=O)CCSC(SCCC(=O)O)c1cccc(/C=C/c2ccc3ccc(Cl)cc3n2)c1 (stereo not given)
inactive: 1 nM -1.06% | 8.33 nM -1.39% | 100 nM 3.57% | 833.33 nM 1.55% | 10000 nM 5.11%

O=[N+]([O-])c1ccc2nc(COCc3nc4ccc([N+](=O)[O-])cc4[nH]3)[nH]c2c1
inactive: 1 nM -1.36% | 8.33 nM -1.65% | 100 nM -4.45% | 833.33 nM 0.4% | 10000 nM -0.17%

Clc1ccc2c(c1)N=C(N1CCNCC1)c1ccccc1N2 [desmethylclozapine]
inactive: 1 nM 1.9% | 8.33 nM 0.8% | 100 nM 0.19% | 833.33 nM 2.8% | 10000 nM -4.43%

CCCCCCCCCCCCCC[C@@H](O)[C@@H](O)[C@@H](N)CO [phytosphingosine]
inactive: 1 nM -6.1% | 8.33 nM -0.27% | 100 nM -1.1% | 833.33 nM -3.05% | 10000 nM -6.04%

N[C@@H](C(=O)O)c1ccc(C(=O)O)c(C(=O)O)c1 (racemic)
inactive: 1 nM 2.59% | 8.33 nM 0.287% | 100 nM 1.6% | 833.33 nM -2.93% | 10000 nM -0.293%

C=C1c2cccc(O)c2C(=O)C2=C(O)[C@]3(O)C(=O)C(C(N)=O)=C(O)[C@@H](N(C)C)[C@@H]3[C@@H](O)[C@H]12 [methacycline]
inactive: 1 nM 1.27% | 8.33 nM -0.1% | 100 nM 1.49% | 833.33 nM 0.36% | 10000 nM 2.34%

CCOC(=O)n1ccn(C)c1=S [carbimazole]
inactive: 1 nM -1.34% | 8.33 nM -2.13% | 100 nM -2.63% | 833.33 nM -3.71% | 10000 nM 1.38%

O[C@H]1CC[C@H](Nc2nc(-c3ccccc3)nc3[nH]ccc23)CC1
inactive: 1 nM -1.91% | 8.33 nM -3.12% | 100 nM -4.27% | 833.33 nM -1.49% | 10000 nM -0.8%

CCCCCCc1ccc(O)cc1O [hexylresorcinol]
inactive: 1 nM 1.73% | 8.33 nM 1.1% | 100 nM 2.21% | 833.33 nM 4.02% | 10000 nM 3.14%

O=C(Nc1cnn2ccc(N3CCC[C@@H]3c3cc(F)ccc3F)nc12)N1CC[C@H](O)C1 [larotrectinib]
inactive: 1 nM 1.44% | 8.33 nM 4.14% | 100 nM 3.48% | 833.33 nM -0.49% | 10000 nM 2.41%

CCNC(=O)Nc1ccc(-c2nc3c(c(N4CCOC[C@@H]4C)n2)CCN(C2COC2)C3)cc1
inactive: 1 nM 0.65% | 8.33 nM -0.06% | 100 nM -0.8% | 833.33 nM 0.29% | 10000 nM -0.84%

Cc1cc(C(C#N)c2ccc(Cl)cc2)c(Cl)cc1NC(=O)c1cc(I)cc(I)c1O (stereo not given) [closantel]
inactive: 1 nM 0.26% | 8.33 nM 1.55% | 100 nM 1.07% | 833.33 nM 3.04% | 10000 nM 5.87%

CCCN(CCC)C(=O)C(CCC(=O)OCCCN1CCN(CCOC(=O)Cc2c(C)n(C(=O)c3ccc(Cl)cc3)c3ccc(OC)cc23)CC1)NC(=O)c1ccccc1 (stereo not given) [proglumetacin]
inactive: 1 nM -3.43% | 8.33 nM -2.43% | 100 nM -2.86% | 833.33 nM -4.91% | 10000 nM -12.6%

C[C@]12CC[C@H]3[C@@H](CC[C@@]45O[C@@H]4C(O)=C(C#N)C[C@]35C)[C@@H]1CC[C@@H]2O [trilostane]
inactive: 1 nM 1.21% | 8.33 nM -0.28% | 100 nM -1.2% | 833.33 nM 0.24% | 10000 nM 2.15%

Fc1ccc(C(OCCN2CCN(C/C=C/c3ccccc3)CC2)c2ccc(F)cc2)cc1
inactive: 1 nM 1.02% | 8.33 nM 1.01% | 100 nM 3.35% | 833.33 nM 1.4% | 10000 nM 0.32%

O=C(O)/C=C1\CCCc2ccccc2[C@H]1O (racemic)
inactive: 1 nM 0.95% | 8.33 nM 1.44% | 100 nM 1.65% | 833.33 nM 1.72% | 10000 nM 4.1%

O=C(c1cc2ccccc2o1)N1CCN(Cc2ccccc2)CC1 [befuraline]
inactive: 1 nM -1.29% | 8.33 nM 1.94% | 100 nM 3.17% | 833.33 nM 0.64% | 10000 nM -2.11%

NC1(Cc2ccc(Cl)cc2)CCN(c2ncnc3[nH]ccc23)CC1
inactive: 1 nM -1.05% | 8.33 nM 0.05% | 100 nM -0.65% | 833.33 nM 0.89% | 10000 nM -9.28%

COc1cc2ncc(-c3ccccc3)nc2cc1OC [tyrphostin-AG-1296]
inactive: 1 nM 1.41% | 8.33 nM 0.53% | 100 nM 0.84% | 833.33 nM -1.04% | 10000 nM -1.96%

Cc1nc2sccn2c(=O)c1CCN1CCC(=C(c2ccccc2)c2ccc(F)cc2)CC1
inactive: 1 nM 1.18% | 8.33 nM -2.89% | 100 nM 0.46% | 833.33 nM 2.57% | 10000 nM 1.02%

CCOC(=O)c1ncn2c1CN(C)C(=O)c1cc(N=[N+]=[N-])ccc1-2
inactive: 1 nM 3.15% | 8.33 nM 7.03% | 100 nM 2.59% | 833.33 nM -0.14% | 10000 nM -2.15%

N#C/C(=C\c1ccc(O)c(O)c1)C(=O)NCCCCc1ccccc1
inactive: 1 nM 0.51% | 8.33 nM 1.37% | 100 nM 1.91% | 833.33 nM 0.14% | 10000 nM -0.03%
